{"source": "PubChem BioAssay (NCATS)", "note": "Values joined by “and” are separate entries in the source; they are usually repeats but may differ in a detail not shown here. Equal values may be shown once. Results filed as inconclusive are left out. Unmarked numbers belong to inactive results. Active and inactive are the calls of the source. The call rests on the fitted dose curve; in most records, active means well fitted cell-killing curve with a large enough effect; inconclusive means small, poorly fitted or top-dose-only effect, or effect the other way; inactive means flat fitted curve, though single readings scatter. Non-standard residues stand in square brackets, D forms with d. Residues, ends and D or L forms follow the SMILES beside them. *: point of attachment. Sta = CC(C)C[C@H](N)[C@@H](O)CC(=O)O; Isovaleryl = CC(C)CC(=O)*", "data": [{"tested_on": "Hek293T", "assay": "Primary qHTS to identify gynecologic anti-cancer compounds using libraries of approved drugs and bioactive compounds (AID 1345084); further: nearly all actives have a fitted effect of over 55% in size; further: potency means the concentration at half of the fitted maximal effect; on activity change, negative = cytotoxicity: on the % scale 0 is the no-effect control and ±100 the full control effect", "settings": "Gynecologic cancer cell panel viability, ATPlite luminescence, 48 h, control line for the selectivity index; series mostly up to 57.5 µM; activity change, negative = cytotoxicity: at the top concentration", "how_it_was_run": "(§1)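 Cells, 1,000 per well, were allowed to settle for 16 h at 37 C before compound addition. Five concentrations were tested for 48 h, and viability was read by ATPlite luminescence after 15 min at room temperature.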", "values": [{"smiles": "CS(=O)(=O)OCCCCOS(C)(=O)=O", "activity change, negative = cytotoxicity": "18.2%"}, {"smiles": "CC(C)c1ccc2oc3nc(N)c(C(=O)O)cc3c(=O)c2c1", "Potency": "7.08 µM (active)"}, {"smiles": "CN(C)C(=O)COC(=O)Cc1ccc(OC(=O)c2ccc(N=C(N)N)cc2)cc1", "activity change, negative = cytotoxicity": "5.58%"}, {"smiles": "Cc1cc2c(s1)Nc1ccccc1N=C2N1CCN(C)CC1", "Potency": "inactive"}, {"smiles": "Cc1cc(C2CCCCC2)n(O)c(=O)c1", "Potency": "7.08 µM (active)"}, {"smiles": "CC1=C(C)C(=O)C(C(CCCCCC(=O)O)c2ccccc2)=C(C)C1=O", "note": "(stereo unspecified)", "activity change, negative = cytotoxicity": "15.4%"}, {"smiles": "CC(=O)NC[C@H]1CN(c2ccc(N3CCOCC3)c(F)c2)C(=O)O1", "activity change, negative = cytotoxicity": "-0.141%"}, {"smiles": "NNc1nncc2ccccc12", "activity change, negative = cytotoxicity": "-8.48% [at 25.3 µM]"}, {"smiles": "CC(S)C(=O)NCC(=O)O", "note": "(stereo unspecified)", "activity change, negative = cytotoxicity": "8.07%"}, {"smiles": "Cc1ccc(Nc2nccc(N(C)c3ccc4c(C)n(C)nc4c3)n2)cc1S(N)(=O)=O", "activity change, negative = cytotoxicity": "-27.1%"}, {"smiles": "CCCc1cc(=O)[nH]c(=S)[nH]1", "activity change, negative = cytotoxicity": "2.97%"}, {"smiles": "Clc1ccc(C(Cn2ccnc2)OCc2ccc(Sc3ccccc3)cc2)c(Cl)c1", "note": "(stereo unspecified)", "activity change, negative = cytotoxicity": "-0.638%"}, {"smiles": "COCCCOc1ccnc(CS(=O)c2nc3ccccc3[nH]2)c1C", "note": "(stereo unspecified)", "Potency": "inactive"}, {"smiles": "CC1(C)CCC(C)(C)c2cc(NC(=O)c3ccc(C(=O)O)cc3)ccc21", "activity change, negative = cytotoxicity": "-0.587%"}, {"smiles": "Cc1c(OCC(F)(F)F)ccnc1CS(=O)c1nc2ccccc2[nH]1", "note": "(stereo unspecified)", "activity change, negative = cytotoxicity": "-13.3%"}, {"smiles": "COc1cc2c(N3CCN(C(=O)Nc4ccc(OC(C)C)cc4)CC3)ncnc2cc1OCCCN1CCCCC1", "Potency": "inactive"}, {"smiles": "CC(C)CC(=O)N[C@H](C(=O)N[C@H](C(=O)N[C@@H](CC(C)C)[C@@H](O)CC(=O)N[C@@H](C)C(=O)N[C@@H](CC(C)C)[C@@H](O)CC(=O)O)C(C)C)C(C)C", "note": "(Isovaleryl-VV[Sta]A[Sta]-OH)", "activity change, negative = cytotoxicity": "-0.285%"}, {"smiles": "Clc1ccc(C(Cn2ccnc2)OCc2ccsc2Cl)c(Cl)c1", "note": "(stereo unspecified)", "activity change, negative = cytotoxicity": "-7.4%"}, {"smiles": "N=C(N)c1ccc2cc(OC(=O)c3ccc(N=C(N)N)cc3)ccc2c1", "activity change, negative = cytotoxicity": "-6.53%"}, {"smiles": "CCOC(=O)c1c(C)n(C)c2ccc(O)cc12", "activity change, negative = cytotoxicity": "2.18%"}, {"smiles": "Cc1ccc(C(=O)c2cc(O)c(O)c([N+](=O)[O-])c2)cc1", "activity change, negative = cytotoxicity": "-1.66%"}, {"smiles": "O=C(O)c1cccc(-c2noc(-c3ccccc3F)n2)c1", "Potency": "4.47 µM (active) and 7.08 µM (active)"}, {"smiles": "CCC1=C(C)CN(C(=O)NCCc2ccc(S(=O)(=O)NC(=O)NC3CCC(C)CC3)cc2)C1=O", "note": "(stereo unspecified)", "Potency": "inactive"}, {"smiles": "CC(=O)Nc1ccc(O)cc1", "activity change, negative = cytotoxicity": "9.94%"}, {"smiles": "OC(CN1CCN(c2cccc(Cl)c2)CC1)C(c1ccccc1)c1ccccc1", "note": "(stereo unspecified)", "activity change, negative = cytotoxicity": "-4.84%"}, {"smiles": "O=C(NOCC1CC1)c1ccc(F)c(F)c1Nc1ccc(I)cc1Cl", "activity change, negative = cytotoxicity": "4.81%"}, {"smiles": "Cc1cc(=O)c2c(O)c3c(O)cc(=O)c4c3c3c(cc(O)c1c23)C(C)(C)C=4O", "Potency": "2 µM (active)"}, {"smiles": "COc1cc2nc(N3CCN(C(=O)C4CCCO4)CC3)nc(N)c2cc1OC", "note": "(stereo unspecified)", "activity change, negative = cytotoxicity": "-2.52%"}, {"smiles": "Cc1ncc([N+](=O)[O-])n1CC(C)O", "note": "(stereo unspecified)", "activity change, negative = cytotoxicity": "-3.77%"}, {"smiles": "O=C(O)CCNC(=O)c1ccc(N=Nc2ccc(O)c(C(=O)O)c2)cc1", "activity change, negative = cytotoxicity": "4.19%"}]}, {"tested_on": "JEG-3", "assay": "Primary qHTS to identify gynecologic anti-cancer compounds using libraries of approved drugs and bioactive compounds (AID 1345084)", "settings": "Gynecologic cancer cell panel viability, ATPlite luminescence, 48 h; series mostly up to 57.5 µM; activity change, negative = cytotoxicity: at the top concentration", "how_it_was_run": "as §1", "values": [{"smiles": "CS(=O)(=O)OCCCCOS(C)(=O)=O", "activity change, negative = cytotoxicity": "-0.694%"}, {"smiles": "CC(C)c1ccc2oc3nc(N)c(C(=O)O)cc3c(=O)c2c1", "Potency": "7.94 µM (active)"}, {"smiles": "c1ccc2[nH]c(-c3cscn3)nc2c1", "activity change, negative = cytotoxicity": "-9.59%"}, {"smiles": "CN(C)C(=O)COC(=O)Cc1ccc(OC(=O)c2ccc(N=C(N)N)cc2)cc1", "activity change, negative = cytotoxicity": "1.48%"}, {"smiles": "Cc1cc2c(s1)Nc1ccccc1N=C2N1CCN(C)CC1", "Potency": "inactive"}, {"smiles": "CC1=C(C)C(=O)C(C(CCCCCC(=O)O)c2ccccc2)=C(C)C1=O", "note": "(stereo unspecified)", "activity change, negative = cytotoxicity": "-2.42%"}, {"smiles": "CC(=O)NC[C@H]1CN(c2ccc(N3CCOCC3)c(F)c2)C(=O)O1", "activity change, negative = cytotoxicity": "1.5%"}, {"smiles": "NNc1nncc2ccccc12", "activity change, negative = cytotoxicity": "-2.49% [at 25.3 µM]"}, {"smiles": "CC(S)C(=O)NCC(=O)O", "note": "(stereo unspecified)", "activity change, negative = cytotoxicity": "13.6%"}, {"smiles": "Cc1ccc(Nc2nccc(N(C)c3ccc4c(C)n(C)nc4c3)n2)cc1S(N)(=O)=O", "activity change, negative = cytotoxicity": "-2.03%"}, {"smiles": "Cc1c(C(=O)NN2CCCCC2)nn(-c2ccc(Cl)cc2Cl)c1-c1ccc(Cl)cc1", "activity change, negative = cytotoxicity": "-0.704%"}, {"smiles": "CCCc1cc(=O)[nH]c(=S)[nH]1", "activity change, negative = cytotoxicity": "12.4%"}, {"smiles": "Clc1ccc(C(Cn2ccnc2)OCc2ccc(Sc3ccccc3)cc2)c(Cl)c1", "note": "(stereo unspecified)", "activity change, negative = cytotoxicity": "2.84%"}, {"smiles": "COCCCOc1ccnc(CS(=O)c2nc3ccccc3[nH]2)c1C", "note": "(stereo unspecified)", "Potency": "inactive"}, {"smiles": "CC1(C)CCC(C)(C)c2cc(NC(=O)c3ccc(C(=O)O)cc3)ccc21", "activity change, negative = cytotoxicity": "5.53%"}, {"smiles": "Cc1c(OCC(F)(F)F)ccnc1CS(=O)c1nc2ccccc2[nH]1", "note": "(stereo unspecified)", "activity change, negative = cytotoxicity": "-29.2%"}, {"smiles": "COc1cc2c(N3CCN(C(=O)Nc4ccc(OC(C)C)cc4)CC3)ncnc2cc1OCCCN1CCCCC1", "activity change, negative = cytotoxicity": "-4.77%"}, {"smiles": "CC(C)CC(=O)N[C@H](C(=O)N[C@H](C(=O)N[C@@H](CC(C)C)[C@@H](O)CC(=O)N[C@@H](C)C(=O)N[C@@H](CC(C)C)[C@@H](O)CC(=O)O)C(C)C)C(C)C", "note": "(Isovaleryl-VV[Sta]A[Sta]-OH)", "activity change, negative = cytotoxicity": "15.6%"}, {"smiles": "Clc1ccc(C(Cn2ccnc2)OCc2ccsc2Cl)c(Cl)c1", "note": "(stereo unspecified)", "activity change, negative = cytotoxicity": "-6.22%"}, {"smiles": "N=C(N)c1ccc2cc(OC(=O)c3ccc(N=C(N)N)cc3)ccc2c1", "activity change, negative = cytotoxicity": "9.9%"}, {"smiles": "CCOC(=O)c1c(C)n(C)c2ccc(O)cc12", "activity change, negative = cytotoxicity": "2.67%"}, {"smiles": "CN(C)C(=O)[C@H](O)[C@H](Cc1ccccc1)NC(=O)c1cc2cc(Cl)ccc2[nH]1", "activity change, negative = cytotoxicity": "19.4%"}, {"smiles": "Cc1ccc(C(=O)c2cc(O)c(O)c([N+](=O)[O-])c2)cc1", "activity change, negative = cytotoxicity": "-29.2%"}, {"smiles": "O=C(O)c1cccc(-c2noc(-c3ccccc3F)n2)c1", "Potency": "7.94 µM (active) and 11.2 µM (active)"}, {"smiles": "CCC1=C(C)CN(C(=O)NCCc2ccc(S(=O)(=O)NC(=O)NC3CCC(C)CC3)cc2)C1=O", "note": "(stereo unspecified)", "Potency": "inactive"}, {"smiles": "CC(=O)Nc1ccc(O)cc1", "activity change, negative = cytotoxicity": "-1.67%"}, {"smiles": "OC(CN1CCN(c2cccc(Cl)c2)CC1)C(c1ccccc1)c1ccccc1", "note": "(stereo unspecified)", "activity change, negative = cytotoxicity": "7.3%"}, {"smiles": "O=C(NOCC1CC1)c1ccc(F)c(F)c1Nc1ccc(I)cc1Cl", "activity change, negative = cytotoxicity": "-10.2%"}, {"smiles": "COc1cc(C(C)=O)ccc1OCCCN1CCC(c2noc3cc(F)ccc23)CC1", "activity change, negative = cytotoxicity": "12.6%"}, {"smiles": "COc1cc2nc(N3CCN(C(=O)C4CCCO4)CC3)nc(N)c2cc1OC", "note": "(stereo unspecified)", "activity change, negative = cytotoxicity": "-7.43%"}, {"smiles": "O=C(O)CCNC(=O)c1ccc(N=Nc2ccc(O)c(C(=O)O)c2)cc1", "activity change, negative = cytotoxicity": "-2.86%"}]}]}
